The values below come from the antibiotic and cytotoxicity screens of Wong et al. (2023).

The campaign covered roughly 39,000 compounds. About 3,300 (8.5%) were called active. Only a selection was taken, and actives are over-represented in it overall.

For the test, the system named is HepG2. The test can be described thus: cytotoxicity call (relative viability < 0.9). As to conditions: 10 µM.
Consider `COCc1nc(C)c(CN)s1`, for which the cytotoxicity call is “inactive”.

On to `C[C@H]1CN([C@@H](C)CO)C(=O)c2cc(NC(=O)c3ccncc3)ccc2O[C@H]1CN(C)S(=O)(=O)c1ccccc1`, for which the cytotoxicity call is “inactive”.

With `COc1ccc(C#Cc2ccc3c(c2)[C@]2(C(=O)N3)[C@H](c3ccccc3OCCO)N3[C@H](c4ccccc4)[C@H](c4ccccc4)OC(=O)[C@H]3[C@@H]2C(=O)NC[C@H](O)c2ccccc2)cc1`, the cytotoxicity call was “active”.

Consider `CC(C)C[C@H](N)C(=O)O`, for which the cytotoxicity call is “inactive”.

In the case of `CCN(CC)CCNC(=O)c1cc(Br)c(N)cc1OC`, the cytotoxicity call is “inactive”.

Regarding `Cc1ccc(S(=O)(=O)N(C)C[C@@H]2OCCCC[C@H](C)Oc3ccc(NC(=O)Cc4ccccc4)cc3C(=O)N([C@H](C)CO)C[C@@H]2C)cc1`, the cytotoxicity call is “active”.

As to `C[C@@H]1CCCCO[C@@H](CN(C)CC2CCCCC2)[C@H](C)CN([C@H](C)CO)C(=O)c2cc(NC(=O)Cc3ccccc3)ccc2O1`, the cytotoxicity call was “inactive”.

Regarding `C[C@@H]1CCCCO[C@@H](CN(C)CC2CCCCC2)[C@H](C)CN([C@@H](C)CO)C(=O)c2cc(NC(=O)C3CCCCC3)ccc2O1`, the cytotoxicity call is “inactive”.

For `CCC(CCC(C)C1CCC2C3CCC4CC(O)CCC4(C)C3CCC12C)C(C)C` (configuration not stated), the cytotoxicity call was “inactive”.

For the molecule `CCCC1CCC(c2ccc(OC(=O)c3ccco3)cc2)CC1` (configuration not stated), the cytotoxicity call was “inactive”.

Regarding `Cn1c(=O)c(=O)n(C)c2cc(S(=O)(=O)CCC(=O)NCc3ccccc3)ccc21`, the cytotoxicity call was “inactive”.

Regarding `Cc1cc(O)cc2c1O[C@](C)(CCC[C@H](C)CCC[C@H](C)CCCC(C)C)CC2`, the cytotoxicity call is “inactive”.

In the case of `COCC(=O)Nc1ccc2c(c1)OC[C@H](C)N(Cc1ccccc1OC)C[C@H](C)[C@@H](OC)CN(C)C2=O`, the cytotoxicity call was “inactive”.

Regarding `CC(C)CC#Cc1cnc2c(c1)C(=O)N([C@H](C)CO)C[C@@H](C)[C@@H](CN(C)C(=O)c1ccc3c(c1)OCO3)O2`, the cytotoxicity call is “inactive”.

For the molecule `C[C@@H]1CCCCO[C@H](CN(C)Cc2ccc(C(F)(F)F)cc2)[C@H](C)CN([C@@H](C)CO)C(=O)c2cc(NC(=O)Nc3ccc(F)cc3)ccc2O1`, the cytotoxicity call is “active”.

Regarding `CCCN(C)C[C@H]1OCCCC[C@H](C)Oc2ccc(NC(=O)Nc3ccc(F)cc3)cc2C(=O)N([C@@H](C)CO)C[C@H]1C`, the cytotoxicity call was “inactive”.

With `O=C(O)C(O)C(O)C(OC1OC(CO)C(O)C(O)C1O)C(O)CO` (configuration not stated), the cytotoxicity call is “inactive”.

Take `COc1ccc(S(=O)(=O)Nc2ccc3c(c2)C(=O)N([C@@H](C)CO)C[C@@H](C)[C@@H](CN(C)Cc2ccc(Oc4ccccc4)cc2)O3)cc1`: the cytotoxicity call was “active”.

In the case of `C[C@H]1CN([C@@H](C)CO)C(=O)c2cccc(NC(=O)c3nc4ccccc4s3)c2O[C@H]1CN(C)Cc1ccc(C(F)(F)F)cc1`, the cytotoxicity call was “inactive”.

Take `C[C@@H]1CN([C@@H](C)CO)C(=O)CCCn2nncc2CO[C@H]1CN(C)Cc1ccc2c(c1)OCCN2C`: the cytotoxicity call was “inactive”.

Take `C[N+]1(C)C[C@@H](O)C[C@H]1C(=O)O`: the cytotoxicity call is “inactive”.

For `O=C(C[C@@H]1C[C@@H]2c3cc(NC(=O)Nc4ccc(C(F)(F)F)cc4)ccc3O[C@@H]2[C@@H](CO)O1)NCc1ccc(Cl)cc1`, the cytotoxicity call was “inactive”.

Regarding `C[C@H](CO)N1C[C@H](C)[C@H](CN(C)C(=O)Cc2ccccc2)OCCCC[C@H](C)Oc2ccc(NS(=O)(=O)c3ccc(Cl)cc3)cc2C1=O`, the cytotoxicity call is “inactive”.

For `C[C@@H]1CCCCO[C@@H](CN(C)C(=O)Nc2ccc(C(F)(F)F)cc2)[C@H](C)CN([C@H](C)CO)C(=O)c2cc(NS(=O)(=O)c3ccc(Cl)cc3)ccc2O1`, the cytotoxicity call is “inactive”.

In the case of `CCCOc1ccc(C(=O)OCCN(CC)CC)cc1N.Cl`, the cytotoxicity call was “inactive”.

As to `Cc1ccc(S(=O)(=O)Nc2ccc3c(c2)C(=O)N([C@H](C)CO)C[C@@H](C)[C@H](CN(C)C(=O)Nc2ccc(C(F)(F)F)cc2)OCCCC[C@@H](C)O3)cc1`, the cytotoxicity call is “inactive”.

Consider `C[C@@H]1CCCCO[C@@H](CN(C)C(=O)Nc2ccc3c(c2)OCO3)[C@H](C)CN([C@H](C)CO)C(=O)c2cc(NC(=O)c3ccncc3)ccc2O1`, for which the cytotoxicity call was “inactive”.

For `CC1(C)C(=O)C=CC2(C)C1C=CC1(C)C2CCC2(C)C(c3ccoc3)OC(=O)C3OC312` (configuration not stated), the cytotoxicity call is “active”.

For the molecule `O=C(NC1(C(F)(F)F)Oc2cc(Cl)c(Cl)cc2O1)C1=C(N2CCOCC2)/C(=C/c2ccccc2)CC1`, the cytotoxicity call is “active”.

As for `C[C@H]1CN([C@@H](C)CO)C(=O)Cc2cc(NC(=O)Nc3ccc(C(F)(F)F)cc3)ccc2O[C@H]1CN(C)Cc1ccc(C(F)(F)F)cc1`, the cytotoxicity call is “active”.

In the case of `C[C@@H]1CCCCO[C@H](CN(C)C(=O)Nc2ccc(C(F)(F)F)cc2)[C@H](C)CN([C@H](C)CO)C(=O)c2cc(NC(=O)CCC(F)(F)F)ccc2O1`, the cytotoxicity call was “inactive”.

For the molecule `COc1ccc(C#Cc2ccc3c(c2)[C@H]2[C@H](CCN2C(=O)Nc2ccc(C(F)(F)F)cc2)[C@@H](CO)N3C)cc1`, the cytotoxicity call is “inactive”.

As for `COc1ccc([Si](C)(C)[C@@H]2[C@@H](CC(=O)N3CCC[C@H]3CO)O[C@]3(C(=O)N(Cc4cccc(N5C(=O)c6cccc7cccc5c67)c4)c4ccccc43)[C@H]2C)cc1`, the cytotoxicity call was “inactive”.

With `COc1cccc(NC(=O)N[C@@H]2CC[C@H](CC(=O)N3CCN(C)CC3)O[C@@H]2CO)c1`, the cytotoxicity call was “inactive”.

Turning to `C[C@@H]1CN([C@H](C)CO)S(=O)(=O)c2ccc(C#C[C@@H](C)O)cc2O[C@H]1CN(C)C(=O)c1ccncc1`, the cytotoxicity call is “inactive”.

Take `C[C@H]1CN([C@@H](C)CO)C(=O)Cc2cc(NS(=O)(=O)c3ccccc3)ccc2O[C@@H]1CN(C)S(=O)(=O)c1ccc(F)cc1`: the cytotoxicity call is “inactive”.

As for `C[C@@H]1CN([C@@H](C)CO)C(=O)c2cccc(NS(=O)(=O)c3ccccc3)c2O[C@@H]1CN(C)S(=O)(=O)c1cccs1`, the cytotoxicity call is “inactive”.

Regarding `COc1ccc(NC(=O)Nc2ccc3c(c2)C(=O)N([C@@H](C)CO)C[C@@H](C)[C@H](CN(C)S(=O)(=O)c2ccc(C)cc2)OCCCC[C@H](C)O3)cc1`, the cytotoxicity call was “inactive”.

As to `C[C@@H](NC(=O)C[C@@H]1CC[C@@H](NC(=O)CN2CCOCC2)[C@@H](CO)O1)c1ccccc1`, the cytotoxicity call is “inactive”.

As for `C[C@H](CO)N1C[C@H](C)[C@@H](CN(C)S(=O)(=O)c2cn(C)cn2)Oc2ncc(/C=C/c3ccccc3)cc2C1=O`, the cytotoxicity call was “inactive”.

Take `C[C@H](CO)N1C[C@H](C)[C@H](CN(C)S(=O)(=O)c2ccc(Cl)cc2)Oc2ccc(NC(=O)Nc3ccc(C(F)(F)F)cc3)cc2CC1=O`: the cytotoxicity call was “active”.

In the case of `C[C@@H]1CN([C@@H](C)CO)S(=O)(=O)c2ccc(Br)cc2O[C@@H]1CN(C)CC1CCOCC1`, the cytotoxicity call was “inactive”.

With `CC[C@H](C(=O)O)N1CCCC1`, the cytotoxicity call is “inactive”.

As for `CC(C)CCCC(C)C1CCC2C3CC(=O)C4CC(O)CCC4(C)C3CCC12C` (stereo not drawn) [5alpha-CHOLESTAN-3beta-OL-6-ONE ], the cytotoxicity call was “inactive”.

On to `COC(=O)c1c(CC[C@@H](CO)NC(=O)N[C@H](Cn2cc(C3(O)CCCCC3)nn2)C(C)C)oc(C(C)=O)c1C(=O)OC`, for which the cytotoxicity call was “inactive”.

Take `O=C(O)CCCNc1n[nH]c(=O)[nH]c1=O`: the cytotoxicity call is “inactive”.

Regarding `COc1ccc(C#Cc2ccc3c(c2)O[C@@H](CN(C)C(=O)c2ccccn2)[C@H](C)CN([C@H](C)CO)S3(=O)=O)cc1`, the cytotoxicity call is “inactive”.

On to `C[C@@H]1CN([C@@H](C)CO)C(=O)c2cc(NC(=O)c3ccncc3)ccc2O[C@@H](C)CCCCO[C@@H]1CN(C)S(C)(=O)=O`, for which the cytotoxicity call is “inactive”.

Turning to `Cc1noc(C)c1S(=O)(=O)N(C)C[C@H]1OCCCC[C@@H](C)Oc2ccc(NC(=O)Nc3ccc(C(F)(F)F)cc3)cc2C(=O)N([C@@H](C)CO)C[C@H]1C`, the cytotoxicity call was “inactive”.

Consider `O=C(NCCO)c1cc2ccccc2oc1=O`, for which the cytotoxicity call was “inactive”.

On to `Cc1noc(C)c1S(=O)(=O)Nc1ccc2c(c1)C(=O)N([C@@H](C)CO)C[C@H](C)[C@H](CN(C)Cc1ccc3c(c1)OCO3)O2`, for which the cytotoxicity call is “inactive”.

On to `O=S(=O)(NCc1ccco1)N1CCOCC1`, for which the cytotoxicity call was “inactive”.

As for `COc1ccc(NC(=O)N(C)C[C@H]2Oc3ccc(NS(=O)(=O)c4cn(C)cn4)cc3CC(=O)N([C@H](C)CO)C[C@H]2C)cc1`, the cytotoxicity call is “inactive”.

On to `CN(C)CCc1cc(Br)c(OCCCNC(=O)/C=C/c2cc(Br)c(OCCN3CCCCC3)c(Br)c2)c(Br)c1`, for which the cytotoxicity call was “active”.

As for `Cc1noc(C)c1S(=O)(=O)Nc1ccc2c(c1)C(=O)N([C@H](C)CO)C[C@H](C)[C@@H](CN(C)C)OCCCC[C@H](C)O2`, the cytotoxicity call was “inactive”.

As for `C[C@@H]1CCCCO[C@@H](CN(C)S(=O)(=O)c2ccc(Cl)cc2)[C@H](C)CN([C@@H](C)CO)C(=O)c2cc(NC(=O)Nc3ccc(C(F)(F)F)cc3)ccc2O1`, the cytotoxicity call is “inactive”.

Consider `C[C@@H]1CCCCO[C@H](CN(C)S(=O)(=O)c2cccs2)[C@H](C)CN([C@@H](C)CO)C(=O)c2cc(NC(=O)CCC(F)(F)F)ccc2O1`, for which the cytotoxicity call was “inactive”.

As for `C[C@@H]1CN([C@H](C)CO)C(=O)c2cc(NC(=O)Nc3ccc(C(F)(F)F)cc3)ccc2O[C@H]1CN(C)CC1CCCCC1`, the cytotoxicity call was “active”.

For `C[C@@H]1CN([C@H](C)CO)C(=O)c2cc(NC(=O)CCC(F)(F)F)ccc2O[C@@H](C)CCCCO[C@H]1CN(C)S(=O)(=O)c1cccs1`, the cytotoxicity call is “inactive”.

Turning to `C[C@H](CO)N1C[C@H](C)[C@@H](CN(C)Cc2ccc(Oc3ccccc3)cc2)Oc2ccc(NC(=O)Nc3ccc(F)cc3)cc2CC1=O`, the cytotoxicity call was “active”.

With `C[C@@H]1CCCCO[C@@H](CN(C)Cc2ccc(C(F)(F)F)cc2)[C@@H](C)CN([C@@H](C)CO)C(=O)c2cc(NS(=O)(=O)c3ccc(Cl)cc3)ccc2O1`, the cytotoxicity call was “inactive”.

With `CCOC(=O)CCCCCC(=O)Nc1ccc2c(c1)C(=O)N([C@H](C)CO)C[C@@H](C)[C@@H](CN(C)C(=O)CCC(F)(F)F)OCCCC[C@H](C)O2`, the cytotoxicity call was “inactive”.

For the molecule `C[C@H](CO)N1C[C@H](C)[C@H](CN(C)C(=O)[C@H](C)c2ccccc2)OCc2ccccc2-c2c(n(C)c3ccccc23)C1=O`, the cytotoxicity call was “active”.

Turning to `COc1ccc(NC(=O)N(C)C[C@H]2OCCCC[C@@H](C)Oc3ccc(NC(=O)c4ccccc4)cc3C(=O)N([C@@H](C)CO)C[C@@H]2C)cc1`, the cytotoxicity call is “inactive”.

As for `COc1ccc(CN(C)C[C@@H]2Oc3ccc(NC(=O)Cn4cnnn4)cc3CC(=O)N([C@@H](C)CO)C[C@@H]2C)cc1`, the cytotoxicity call is “inactive”.

Take `C[C@H]1CN([C@@H](C)CO)S(=O)(=O)c2ccc(-c3ccncc3)cc2O[C@H]1CN(C)S(=O)(=O)c1ccccc1F`: the cytotoxicity call is “inactive”.

In the case of `CC(C)(C)[S@](=O)N1Cc2cc(C(=O)NCc3ccc4c(c3)OCO4)nc(-c3cccc(-c4ccncc4)c3)c2[C@@H]1CCO`, the cytotoxicity call was “inactive”.
